The values below come from PubChem BioAssay (NCI).

About 83,000 compounds went through this panel and 20% of them were active in at least one assay; those are over-represented in the sample as a whole.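 96-well plates, one dose, 48 hours. Percent growth reported; active if below 10.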 A number with no mark means an inactive call. Calls of active or inactive are those of the source.

Some test systems named below: SR leukemia; RPMI-8226 leukemia; OVCAR-8 ovarian; OVCAR-5 ovarian; OVCAR-4 ovarian; SK-OV-3 ovarian; IGROV1 ovarian; OVCAR-3 ovarian; NCI/ADR-RES ovarian; HS 578T breast.
Holding throughout (assay): NCI-60 one-dose screen, 48 h (100 = growth as untreated, 0 = no growth, -100 = all killed)
What all share (conditions): 10 µM unless noted

As for `O=S(=O)(NCCCNc1cc(-c2cn(-c3ccccc3)nc2-c2cccc(O)c2)ccn1)c1ccc(Cl)cc1`, the growth with SR leukemia was 4.43% (active); in the assay with RPMI-8226 leukemia, 8.7% (active); in the assay on OVCAR-8 ovarian, 20.4%; with OVCAR-5 ovarian, 37%; in the assay on OVCAR-4 ovarian, 34.7%; with SK-OV-3 ovarian, 33.1%. Also, the growth in the assay on IGROV1 ovarian is 27.5%; with OVCAR-3 ovarian it was 26.6%; with NCI/ADR-RES ovarian, 23.7%.
On to `Nc1c(C(=O)Nc2ccccc2)sc2nc3c(cc12)CCCCC3`, for which the growth was 17% with SR leukemia; -29.6% (active) in the assay on RPMI-8226 leukemia; 17.9% with OVCAR-8 ovarian; 43.8% in the assay with OVCAR-5 ovarian; 15.3% with OVCAR-4 ovarian; 17.1% in the assay with SK-OV-3 ovarian. The growth is 36.2% in the assay on IGROV1 ovarian, 14.5% with HS 578T breast and 2.18% (active) in the assay on NCI/ADR-RES ovarian.
Take `Cc1ccc(C2=NN(c3ccc(S(=O)(=O)NC(=O)NCc4ccccc4)cc3)C(c3ccc(N(C)C)cc3)C2)c(C)c1` (stereo unspecified): the growth is 21.5% in the assay on SR leukemia; 16.6% in the assay with RPMI-8226 leukemia; 30.6% in the assay with OVCAR-8 ovarian; 55.1% with OVCAR-5 ovarian; 57.7% in the assay on OVCAR-4 ovarian; 88.3% with SK-OV-3 ovarian. The growth with IGROV1 ovarian is 54.1%; with OVCAR-3 ovarian, 38.3%; with NCI/ADR-RES ovarian, 33.7%.
As for `COc1cccc(NC(=O)c2sc3nc4c(cc3c2N)CCCC4)c1`, the growth was 14.3% in the assay with SR leukemia; -4.6% (active) with RPMI-8226 leukemia; 25.8% in the assay with OVCAR-8 ovarian; 38.6% in the assay with OVCAR-5 ovarian; 72.1% with OVCAR-4 ovarian; 28.7% in the assay on SK-OV-3 ovarian. In addition, the growth with IGROV1 ovarian is 37.1%; with HS 578T breast, 48%; in the assay on NCI/ADR-RES ovarian, -12.1% (active).
With `NS(=O)(=O)c1ccc(CN2C(=O)c3cccc4cccc(c34)C2=O)cc1`, the growth in the assay with SR leukemia was 104%; with RPMI-8226 leukemia it was 87.2%; with OVCAR-8 ovarian, 91.9%; with OVCAR-5 ovarian, 89.6%; with OVCAR-4 ovarian, 119%; in the assay on SK-OV-3 ovarian, 101%. The results for the growth in the assay on IGROV1 ovarian, in the assay on OVCAR-3 ovarian and with NCI/ADR-RES ovarian were 105%, 98.5% and 98%, respectively.
As for `COc1cc(CNC(=O)CCSc2nc3ccccc3c(=O)n2Cc2cc(OC)c(OC)c(OC)c2)cc(OC)c1OC`, the growth is 11.1% in the assay with SR leukemia; 39.2% with RPMI-8226 leukemia; 48.2% with OVCAR-8 ovarian; 68.3% with OVCAR-5 ovarian; 58.9% in the assay on OVCAR-4 ovarian; 27.3% with SK-OV-3 ovarian. Moreover, the growth was 51.3% in the assay with IGROV1 ovarian, 57.4% in the assay on HS 578T breast and 17.4% in the assay with NCI/ADR-RES ovarian.
Turning to `CC(=O)Nc1nc(C(=O)N2N=C(C)/C(=C/c3ccccc3)C2=O)cs1`, the growth in the assay with SR leukemia was 90.7%; with RPMI-8226 leukemia, 102%; in the assay on OVCAR-8 ovarian it was 105%; in the assay with OVCAR-5 ovarian, 99.9%; with OVCAR-4 ovarian, 110%; in the assay on SK-OV-3 ovarian, 97.6%. The growth with IGROV1 ovarian is 101%; in the assay with HS 578T breast it was 111%; in the assay on NCI/ADR-RES ovarian, 110%.
As for `COc1cc(Cn2c(SCC(=O)Nc3cc(OC)c(OC)c(OC)c3)nc3ccccc3c2=O)cc(OC)c1OC`, the growth was 66.6% with SR leukemia; 96% in the assay on RPMI-8226 leukemia; 81% with OVCAR-8 ovarian; 88.8% with OVCAR-5 ovarian; 89.8% with OVCAR-4 ovarian; 51.2% with SK-OV-3 ovarian. The results for the growth in the assay with IGROV1 ovarian, in the assay with HS 578T breast and with NCI/ADR-RES ovarian were 72.6%, 48.4% and 99.5%, respectively.
Consider `COc1cc(NC(=O)CSc2nc3ccc(C)cc3c(=O)n2-c2ccccc2)cc(OC)c1OC`, for which the growth in the assay with SR leukemia was 42.3%; with RPMI-8226 leukemia it was 76.3%; in the assay on OVCAR-8 ovarian it was 87.4%; with OVCAR-5 ovarian it was 99.5%; in the assay on OVCAR-4 ovarian, 68.9%; in the assay on SK-OV-3 ovarian, 107%. Also, the growth with IGROV1 ovarian was 89.6%; in the assay on OVCAR-3 ovarian, 84.4%; with NCI/ADR-RES ovarian, 75.5%.
As for `COc1ccc(/C=C/c2nc(N3CCOCC3)c3cc(F)c(F)cc3n2)cc1OC`, the growth was 16.2% in the assay with SR leukemia; 12.2% in the assay on RPMI-8226 leukemia; 32.9% in the assay with OVCAR-8 ovarian; 76% in the assay on OVCAR-5 ovarian; 30.6% with OVCAR-4 ovarian; 71.8% with SK-OV-3 ovarian. Further, the growth with IGROV1 ovarian was 53.4%; in the assay on HS 578T breast, 70.1%; in the assay on NCI/ADR-RES ovarian it was 22.8%.
Turning to `C=C1C(=O)O[C@H]2[C@H]1CC/C(Cn1cc(-c3ccccc3C(F)(F)F)nn1)=C\CC[C@@]1(C)O[C@@H]21`, the growth was 2.59% (active) in the assay with SR leukemia; -29.4% (active) with RPMI-8226 leukemia; -27.1% (active) with OVCAR-8 ovarian; -18.6% (active) in the assay on OVCAR-5 ovarian; -19% (active) in the assay on OVCAR-4 ovarian; 79.1% in the assay with SK-OV-3 ovarian. The growth with IGROV1 ovarian was -21.4% (active); in the assay with OVCAR-3 ovarian, -93.8% (active); with NCI/ADR-RES ovarian it was 19.6%.
Take `CCN(CC)c1cc(/C=C/c2ccc(OC)c(OC)c2)nc2cc(F)c(F)cc12`: the growth was 10.7% with SR leukemia; 99.1% in the assay on RPMI-8226 leukemia; 36% in the assay on OVCAR-8 ovarian; 88.7% in the assay on OVCAR-5 ovarian; 87.2% in the assay on OVCAR-4 ovarian; -39.5% (active) in the assay on SK-OV-3 ovarian. For the same compound, the figures for the growth in the assay on IGROV1 ovarian, with HS 578T breast and with NCI/ADR-RES ovarian were 19.2%, 2.13% (active) and 41.2%, respectively.
On to `CCC1CCc2nc3sc(C(=O)Nc4ccccc4F)c(N)c3cc2C1` (stereo unspecified), for which the growth was 16.8% in the assay with SR leukemia; 47.5% in the assay on RPMI-8226 leukemia; 83.3% in the assay on OVCAR-8 ovarian; 87.6% with OVCAR-5 ovarian; 90.9% in the assay on OVCAR-4 ovarian; 80.7% in the assay on SK-OV-3 ovarian. Further, the growth is 88.3% in the assay with IGROV1 ovarian, 70% with HS 578T breast and 62.5% in the assay on NCI/ADR-RES ovarian.
`N#Cc1ncc(-c2ccc(F)c(F)c2F)c(NC2CCCCCC2)n1`: the growth with SR leukemia was 69.5%; in the assay on RPMI-8226 leukemia it was 63.1%; with OVCAR-8 ovarian, 86.1%; in the assay on OVCAR-5 ovarian, 94.2%; in the assay on OVCAR-4 ovarian, 81.1%; in the assay on SK-OV-3 ovarian, 95.8%. The growth in the assay on IGROV1 ovarian was 83.8%; with HS 578T breast, 75.9%; in the assay with NCI/ADR-RES ovarian, 83.8%.
